IMPase cell inh: qHTS Assay for Identifying the Cell-Membrane Permeable IMPase Inhibitors | Inositol monophosphatase 1 (Rattus norvegicus), P97697 | 120,000 tested, under 10 active | CHO-M1 cells, IP1 accumulation, HTRF TR-FRET ratio | inhibition (IP1 accumulation), % at 46.1 µM | AID 901, 2007; active means well fitted curve in the direction sought with a large enough effect in the signal ratio, not every such curve was filed as active; inconclusive means small, poorly fitted or top-dose-only effect, or a change in a side signal; inactive means no such curve, though single readings can be large or run the other way; the % refers to the signal ratio;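 further: cells stimulated with carbachol in lithium chloride buffer; plate controls were DMSO basal wells for no effect and reference inhibitor wells for full effect; higher means more IMPase inhibition seen as more IP1 and lower FRET ratio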
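Cellular IMPase inhibition is scored as a rise in cytosolic IP1, detected by competitive TR-FRET between d2-labelled IP1 and a europium anti-IP1 antibody. M1-expressing CHO cells were stimulated with carbachol for 30 min at 37C, with lithium (50 mM LiCl) present in the buffer.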
ALDH1A1 block: qHTS Assay for Inhibitors of Aldehyde Dehydrogenase 1 (ALDH1A1). AID 1030, 2008. Potency, µM (highest dose often 75.3 µM), for inactives: at the highest dose activity, negative = inhibition, usual class: inhibitors. actives 7.3% (n = 220,000). Purified ALDH1A1, NADH fluorescence, propionaldehyde substrate;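 further: potency means the concentration at half of the fitted maximal effect; plate controls were no enzyme wells and a reference inhibitor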
Target sequence (P00352 whole entry, looked up): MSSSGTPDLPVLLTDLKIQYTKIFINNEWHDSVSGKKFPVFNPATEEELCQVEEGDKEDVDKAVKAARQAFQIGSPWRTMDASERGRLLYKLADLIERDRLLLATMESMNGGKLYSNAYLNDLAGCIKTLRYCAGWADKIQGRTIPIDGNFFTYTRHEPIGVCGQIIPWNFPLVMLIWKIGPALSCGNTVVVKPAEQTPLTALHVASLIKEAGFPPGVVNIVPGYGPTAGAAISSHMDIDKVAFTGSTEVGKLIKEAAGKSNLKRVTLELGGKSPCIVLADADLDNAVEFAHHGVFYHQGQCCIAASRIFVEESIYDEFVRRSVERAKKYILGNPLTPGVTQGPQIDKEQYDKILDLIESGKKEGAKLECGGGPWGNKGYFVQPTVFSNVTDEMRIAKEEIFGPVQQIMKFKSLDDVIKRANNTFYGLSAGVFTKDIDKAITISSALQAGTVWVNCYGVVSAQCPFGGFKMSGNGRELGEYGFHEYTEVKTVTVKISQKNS
HPGD block: qHTS Assay for Inhibitors of HPGD (15-Hydroxyprostaglandin Dehydrogenase); 15-hydroxyprostaglandin dehydrogenase [NAD(+)] (Homo sapiens), P15428; actives 4.3% (n = 150,000); purified HPGD, NADH fluorescence kinetic, PGE2 substrate; Potency, µM, without a hit: at the top dose activity change, negative = inhibition, most hits filed as inhibitors; further: potency means the concentration at half of the fitted maximal effect
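NADH formation kinetics: reaction with 30 uM PGE2 and 1 mM NAD+ (final), 20 nM enzyme, Tris-HCl pH 8 with Tween 20, after 15 min compound preincubation at room temperature. Fluorescence change, last versus first of five reads.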
* = called active by the depositor; u = inconclusive; x = no result given; [ ] = dose if it differs, or a comment. Compounds with a hit are over-represented: about 9% of the library has one in this group of screens. Unless noted, the call rests on the fitted dose curve; in most records, active means well fitted inhibition curve with a large enough effect (not every such curve was filed as active); inconclusive means small, poorly fitted or top-dose-only effect, or another doubt; inactive means no such curve, though single readings can be large or run the other way. Unless noted, on the % scale 0 is the no-effect control and ±100 the full control effect.

SMILES	IMPase cell inh	ALDH1A1 block	HPGD block
CC1=C(C(=O)Nc2ccc(C)cc2C)C(c2cccs2)n2nc(SCc3ccc(Cl)cc3)nc2N1 (stereo not given)	-5	x	x
CCOC(=O)c1cc(OC(=O)c2ccc(C)cc2)n(-c2ccccc2)n1	-7	x	x
O=C(N/N=C\c1ccc(Cl)cc1)c1sccc1-n1cccc1	6	3%	-5%
COc1ccc(COC(=O)N/C=C/c2ccco2)cc1	x	28µM*	x
COc1ccc(NC(=O)c2ccco2)cc1NC(=O)c1cc(Cl)ccc1OC	-3	x	x
O=C(C(=O)N1CCOCC1)c1cn(CC(=O)N2CCc3ccccc3C2)c2ccccc12	x	20µM*	x
Cc1ccc(Nc2nc(N)nc(CN3CCN(c4ccccc4F)CC3)n2)cc1	-9	32µM*	-11%
N#CCCN1CCN(C2=NC(=O)/C(=C\c3cccs3)S2)CC1	x	25µM*	x
O=C(/C=C/c1cccc([N+](=O)[O-])c1)NCc1ccco1	-2	u	u
COc1ccc(C2CC(=O)N3C(=C2C#N)SCC3(O)c2ccccc2)cc1 (stereo not given)	8	u	-19%
COc1cccc(C(=O)NCC(=O)n2nc(C)cc2C)c1	6	-10%	x
CCOc1ccc(N2C(=O)CC(SCCN)C2=O)cc1 (stereo not given)	-6	3.2µM*	-6%
O=C(NCCN1CCOCC1)c1ccc(N2CCCC2)c([N+](=O)[O-])c1	x	16µM*	x
CCNC(=S)N1CCN(Cc2ccccc2)CC1	x	16µM*	x
CCN(CC)c1ccc(/C=C/C(=O)C2C(=O)C=C(C)OC2=O)cc1 (stereo not given)	x	18µM*	x
COc1cc(C(c2c(C)[nH][nH]c2=O)c2c(C)[nH][nH]c2=O)cc(OC)c1OC	x	-14%	x
Cc1ccsc1/C=N/N1CCN(c2ccccc2)CC1	6	-6%	-12%
Cc1onc(-c2ccccc2)c1C(=O)NCC1COc2ccccc2O1 (stereo not given)	8	-7%	-10%
O=C(O)c1ccc2c(c1)C(=O)N(CCC1=CCCCC1)C2=O	7	-10%	-18%
CC1CCN(C(=S)Nc2ccc(F)cc2)CC1	x	0%	-5%
COC(=O)c1cc(=O)n2c(-c3ccc(OC)cc3)csc2n1	-5	5µM*	-10%
CC1(C)OC(=O)C(=CNCC(O)c2ccccc2)C(=O)O1 (stereo not given)	3	11µM*	-18%
CCCOc1ccc(C(=O)Nc2cc(-c3nc4cc(C)cc(C)c4o3)ccc2C)cc1	2	x	x
N#CCCN(Cc1cccs1)C(=O)c1ccc(Cl)cc1	x	5%	x
COC(=O)CCC(=O)OC1(C)C(=O)C=C2C=C(C3CC3)N(c3ccc(OC)cc3)C=C2C1=O (stereo not given)	x	-3%[13.5 µM]	-6%
SMILES	IMPase cell inh	ALDH1A1 block	HPGD block
NCCOB(c1ccccc1)c1ccccc1	13	u	-25%
COc1cc(CNC(=O)c2ccc(Cn3nc(C)c(Cl)c3C)o2)cc(OC)c1	-10	-9%	-5%
CCOc1cc(/C=C2/C(=O)ON=C2C)ccc1OCc1ccccc1F	-1	5µM*	1.6µM*
O=C(Nc1ccccc1)C1CCCCC1	6	8%	25µM*
COc1ccc(OCC#CCNC(C)(C)C)cc1	4	u	-7%
COc1ccc(C)cc1N(C)C(=O)CCc1nc(-c2ccccc2F)no1	-3	x	x
[O-]/C(=C(\C(=S)Nc1cccc2ccccc12)[n+]1cccc(CO)c1)c1ccc(Cl)s1	x	13µM*	x
CCCCCC(=O)Nc1ccc(N2CCN(C(=O)c3ccccc3)CC2)cc1	5	-2%	-19%
O=C(Nc1ccc2c(c1)OCO2)N1CCCC1	x	-4%	x
CC1(C)Cc2c(sc3nnn(Cc4ccc(Cl)cc4)c(=O)c23)CO1	x	5%	-13%
O=C(NC1CCCC1)c1nc2c(nnn2Cc2cccc(Cl)c2)c(=O)[nH]1	0	-4%	2.5µM*
C=CCN1c2ccccc2[C@]23C[C@@H](C(=O)OC)N(S(=O)(=O)c4c(C)noc4C)C2=NC(C(=O)OC)=C(C(=O)OC)[C@H]13	x	3%[13.5 µM]	3%
CCOc1cc(CNn2cnnc2SCC(=O)NC(C)(C)C)ccc1OCC(=O)NC(C)(C)C	x	2%	x

Screening data: PubChem, National Center for Advancing Translational Sciences (NCATS)
